Bioassay records: PubChem, Broad Institute
Tg IFNy HTS: T. gondii growth inhibition under IFN-gamma; Toxoplasma gondii growth in IFN-gamma-treated host cells; stronger effect = lower value; 69,000 compounds, 3.8% hits; activity change, negative = inhibition, % (no concentration beside the values); AID 1259416; in the data active = activity change below about -70%, passing the limit was not always enough;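 note: host cells are HeLa cells infected with Toxoplasma gondii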
Large screens that a line does not name were inactive; ! = a repeat was not active. Shown is part of a subset that was picked to be rich in hits.

Cn1c(CN2CCCCC2)nc2cc(NC(=O)COc3ccc4c(c3)OCO4)ccc21	none
Cc1cccc(-c2nn3c(c2-c2ccnc4ccc(C(N)=O)cc24)CCC3)n1	Tg IFNy HTS -78.4
Cc1cc(C)nc(N2CCC(CNC(=O)c3cc(C(C)(C)C)[nH]n3)CC2)n1	Tg IFNy HTS -77.1
CCOC(=O)c1cc(-c2ccccc2)sc1NC(=O)c1ccc(Cl)cc1	none
CCOc1ccccc1CNC(=O)c1nc(Nc2ccccc2)c2ccccc2n1	none
CN1CCN(C2=Nc3cc(F)ccc3Cc3ccccc32)CC1	none
O=C(Cc1ccc(F)cc1)NCCc1csc(-c2ccc(F)cc2)n1	none
CCC(CC)C(=O)N1CCCn2cnc(CN3CCCC3=O)c2C1	none
COCCN(Cc1cccs1)C(=O)c1ccc(F)c(C)c1	none
COc1ccc(-c2cc(N)nc3[nH]ccc23)cn1	none
COc1ccc(S(=O)(=O)N2CCC(c3nc(C(=O)N(C)C)c(C)o3)CC2)cc1	none
Cc1ccc2c(c1C)-n1cccc1C1(CCN(C(=O)c3ccc(Br)o3)CC1)N2	none
OC(CN1CCN(c2ncccn2)CC1)c1ccc(F)cc1 (centres undefined)	none
COc1ccc2c(c1)OCC(Cc1ccc(OC)c(OC)c1)C2=O (centres undefined)	none
NC(=O)c1cccnc1N1CCN(Cc2cc3n(n2)CCCNC3)CC1	none
Cc1ccc2nc(COCC(=O)Nc3ncc(Cc4ccccc4)s3)[nH]c2c1	none
Cc1ccc(NC(=O)c2nnn(Cc3nc(-c4ccc(Cl)cc4)oc3C)c2C)c(C)c1	none
C[C@@H]1CCCCO[C@@H](CN(C)C(=O)C2CCCCC2)[C@@H](C)CN([C@@H](C)CO)C(=O)c2cc(NS(=O)(=O)c3ccccc3)ccc2O1	none
COc1ccc(C2c3[nH]c4ccccc4c3CCN2C(=O)c2cccnc2)cc1 (centres undefined)	none
COc1ccc(CNC(=O)c2nnn(Cc3nc(-c4ccc(C)cc4)oc3C)c2C)cc1OC	Tg IFNy HTS -86.8
COCCN1CCC(c2cc3c(ncn3C(C)C)c(N(C)CCOC)n2)CC1	none
Cc1ccc(C2(O)CCN(C(=O)CCc3cc(=O)[nH]o3)CC2)nc1	none
CC(=O)c1cccc(CN2CCCC2C(=O)Nc2cccc(-n3cccn3)c2)c1 (centres undefined)	none
CSc1ccc(CNC(=O)c2nnn(Cc3nc(-c4ccc(C)cc4)oc3C)c2C)cc1	none
COCCn1c2c([n+](Cc3cnccn3)c1C)C(=O)c1ccccc1C2=O	Tg IFNy HTS -83
COc1cccc(S(=O)(=O)Nc2ccc3c(c2)C(=O)N(C)C[C@H](OC)[C@H](C)CN(Cc2ccccc2F)[C@H](C)CO3)c1	none
CC(C)Oc1ccc(C(=O)N[C@H](CNC(=O)CN(C)C)Cc2ccc(-c3cn4cccc([C@H](C)O)c4n3)cc2)cc1Cl	Tg IFNy HTS -80
CCOC(=O)C1CN(S(=O)(=O)c2ccc(C)cc2)c2ccccc2O1 (centres undefined)	none
COc1ccccc1NC(=O)Nc1ccc(-c2nc(-c3cc(C)ccc3C)co2)cc1	none
CCC1=C[C@@H]2CN(C1)Cc1c([nH]c3ccccc13)[C@@](C(=O)OC)(c1cc3c(cc1OC)N(C)[C@H]1[C@@](O)(C(=O)OC)[C@H](OC(C)=O)[C@]4(CC)C=CCN5CC[C@]31[C@@H]54)C2	Tg IFNy HTS -74
Cc1nc2nc(-c3ccc(NC(=O)C(C)N4CCCC4=O)cc3)cn2nc1C (centres undefined)	none
COc1cccc(-c2nc(CSc3nc4c(=O)[nH]cnc4n3-c3ccccc3)c(C)o2)c1OC	none
COc1ccc(S(=O)(=O)N2CCCc3ccccc32)cc1	Tg IFNy HTS -113
COC(C)(C)C(=O)N1CCC(CO)(CCCc2ccccc2)CC1	none
CCOCCN1Cc2ncn(C)c2C(COCc2cccc(C)n2)C1 (centres undefined)	none
Cc1noc(C)c1CN1CCCC2(CCN(S(=O)(=O)c3ccc(F)cc3)C2)C1 (centres undefined)	none
CN(C)C(CNC(=O)c1ccc(-n2cccn2)nc1)c1cccc(Cl)c1 (centres undefined)	none
Cc1ccc(S(=O)(=O)N2CC[C@@H]3C[C@H](NC(=O)CSc4nnc(C)o4)[C@@H]32)cc1	none
Cc1nc2cc(-c3ccccc3)sc2c(=O)n1N	Tg IFNy HTS -107
COc1ccc(-c2ccc3c(c2)[C@@H]2[C@@H](CCN2C(=O)Nc2ccccc2OC)[C@@H](CO)N3C)cc1	Tg IFNy HTS -72
COc1ccc(-c2cc(C(C)=O)ccc2N2CCOCC2)c(OC)c1	none
COc1ccc(OCC(=O)N2CCC[C@@H]2C(=O)NCCc2csc(-c3ccccc3)n2)cc1	none
O=C(NCc1c(Cl)cccc1Sc1ccc(Cl)cc1)c1ccc(Cl)cc1	Tg IFNy HTS -102
Cc1cc(Nc2ccccn2)cc(C2CCCN(S(=O)(=O)c3ccc(F)cc3)C2)n1 (centres undefined)	none
O=C(c1ccc(Br)cc1)N(Cc1ccccc1)Cc1nc2ccccc2c(=O)[nH]1	none
CCOc1ccc(-c2nc(Cn3nnc(C(=O)Nc4c(C)cccc4C)c3C)c(C)o2)cc1	Tg IFNy HTS -93.8
OC[C@H]1O[C@@H](n2cnc3c(NC4CCCC4)ncnc32)[C@H](O)[C@@H]1O	none
COCC1(C(=O)N(C)Cc2nonc2C)CCC1	none
CC1=NCCN1S(=O)(=O)c1c(C(C)C)cc(C(C)C)cc1C(C)C	none
Cc1cnc(C)c(-c2cc(N)nc3[nH]ccc23)n1	none
CC1CCN(S(=O)(=O)c2ccc3c(ccc(=O)n3CC(=O)NCc3ccco3)c2)CC1	none
C[C@@H]1CC[C@H]2[C@@H](C)C(O)O[C@@H]3O[C@]4(C)CC[C@@H]1[C@]32OO4 (some centres undefined)	Tg IFNy HTS -82
Cc1ccc(-c2nc(Cn3nnc(C(=O)Nc4cc(C)cc(C)c4)c3C)c(C)o2)cc1	none
